This is part of a sample that, as a whole, favours compounds with a hit. Of some 83,000 tested, about 20% had one in any assay.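 Method: cells in 96-well plates; compound added at one concentration; 48 h incubation; percent growth measured; values under 10 scored active.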 Active and inactive are the calls of the source.
Legend:
Assay in all cases: NCI-60 one-dose screen, 48 h (100 = growth as untreated, 0 = no growth, -100 = all killed)
Settings in all cases: 10 µM unless noted
NCI-H23 lung = tested on: NCI-H23 lung
NCI-H226 lung = tested on: NCI-H226 lung
NCI-H322M lung = tested on: NCI-H322M lung
HOP-62 NSCLC = tested on: HOP-62 NSCLC
NCI-H460 lung = tested on: NCI-H460 lung
HOP-92 NSCLC = tested on: HOP-92 NSCLC
NCI-H522 lung = tested on: NCI-H522 lung
A549/ATCC NSCLC = tested on: A549/ATCC NSCLC
786-0 renal = tested on: 786-0 renal
COLO 205 colon = tested on: COLO 205 colon
DU-145 prostate = tested on: DU-145 prostate
K-562 leukemia = tested on: K-562 leukemia
MALME-3M melanoma = tested on: MALME-3M melanoma
MDA-MB-231 breast = tested on: MDA-MB-231 breast
RXF 393 renal = tested on: RXF 393 renal
SF-268 CNS = tested on: SF-268 CNS
SF-295 CNS = tested on: SF-295 CNS
SF-539 CNS = tested on: SF-539 CNS
UACC-257 melanoma = tested on: UACC-257 melanoma
M14 melanoma = tested on: M14 melanoma

Measured: growth

COC1=C(OC)C(=O)C=CC1=O
inactive: NCI-H23 lung 111% | NCI-H226 lung 107% | NCI-H322M lung 101% | HOP-62 NSCLC 117% | NCI-H460 lung 118% | HOP-92 NSCLC 110% | NCI-H522 lung 63.7% | A549/ATCC NSCLC 109% | 786-0 renal 103% | COLO 205 colon 99.8% | DU-145 prostate 114% | MALME-3M melanoma 114% | MDA-MB-231 breast 101% | RXF 393 renal 114% | SF-268 CNS 109% | SF-295 CNS 113% | SF-539 CNS 110% | UACC-257 melanoma 110% | M14 melanoma 116%
active: K-562 leukemia 7.24%

COc1ccc(-c2nn(-c3ccc(NC(=O)c4ccc(Cl)c(C(F)(F)F)c4)cc3)cc2-c2ccncc2)cc1Cl
inactive: NCI-H23 lung 30.2% | NCI-H226 lung 70.5% | NCI-H322M lung 51.5% | NCI-H460 lung 11.3% | NCI-H522 lung 30.6% | A549/ATCC NSCLC 31% | DU-145 prostate 45% | SF-268 CNS 14.5% | UACC-257 melanoma 51.2% | M14 melanoma 13.3%
active: HOP-62 NSCLC -24.9% | HOP-92 NSCLC -0.441% | 786-0 renal -55.7% | COLO 205 colon -19% | K-562 leukemia 0.122% | MALME-3M melanoma 6.68% | MDA-MB-231 breast -29.6% | RXF 393 renal -76% | SF-295 CNS -30.3% | SF-539 CNS 9.99%

COc1ccc(-c2nn(-c3ccc(NC(=O)c4cc(Cl)cc(Cl)c4)cc3)cc2-c2ccncc2)cc1Cl
active: 786-0 renal 3.68% | RXF 393 renal -66.8% | SF-295 CNS -28.5%
inactive: NCI-H23 lung 83.7% | NCI-H226 lung 98.4% | NCI-H322M lung 88.6% | HOP-62 NSCLC 59.9% | NCI-H460 lung 38.3% | HOP-92 NSCLC 84.6% | NCI-H522 lung 87.6% | A549/ATCC NSCLC 53.1% | COLO 205 colon 46.9% | DU-145 prostate 76.6% | K-562 leukemia 12% | MALME-3M melanoma 89.9% | MDA-MB-231 breast 25.1% | SF-268 CNS 63.5% | SF-539 CNS 47.8% | UACC-257 melanoma 85% | M14 melanoma 42.9%

COc1cc(C(=O)C[n+]2ccccc2)ccc1OC(C)=O
inactive: NCI-H23 lung 106% | NCI-H226 lung 96.3% | NCI-H322M lung 106% | HOP-62 NSCLC 94.6% | NCI-H460 lung 99% | HOP-92 NSCLC 91.5% | NCI-H522 lung 98% | A549/ATCC NSCLC 98.3% | 786-0 renal 90.9% | COLO 205 colon 104% | DU-145 prostate 106% | K-562 leukemia 101% | MALME-3M melanoma 105% | MDA-MB-231 breast 102% | RXF 393 renal 92% | SF-268 CNS 98.4% | SF-295 CNS 97.4% | SF-539 CNS 94.3% | UACC-257 melanoma 95.4% | M14 melanoma 94.9%

Nc1nccc2c1ccn2-c1cccc(NC(=O)c2ccc(N3CCOCC3)c(C(F)(F)F)c2)c1
inactive: NCI-H23 lung 16.4% | NCI-H226 lung 35.8% | NCI-H322M lung 35.3% | HOP-62 NSCLC 24.1% | A549/ATCC NSCLC 10.8% | MALME-3M melanoma 39.8% | SF-268 CNS 21.8% | UACC-257 melanoma 59.2% | M14 melanoma 16%
active: NCI-H460 lung 1.28% | HOP-92 NSCLC -6.29% | NCI-H522 lung -43% | 786-0 renal -38.9% | COLO 205 colon -38.6% | DU-145 prostate -0.195% | K-562 leukemia 9.79% | MDA-MB-231 breast 6.1% | RXF 393 renal -75.9% | SF-295 CNS -30.9% | SF-539 CNS 3.23%

C=C1C(=O)O[C@H]2[C@H]1CC/C(COC(=O)OC/C1=C/CC[C@@]3(C)O[C@H]3[C@H]3OC(=O)[C@@H](CN(C)C)[C@@H]3CC1)=C\CC[C@@]1(C)O[C@@H]21
inactive: NCI-H23 lung 47.6% | NCI-H322M lung 88% | HOP-62 NSCLC 89.2% | NCI-H460 lung 80.1% | A549/ATCC NSCLC 73.4% | DU-145 prostate 15.3% | SF-268 CNS 63.1% | SF-295 CNS 94.7%
active: NCI-H226 lung -49.6% | HOP-92 NSCLC -51.8% | NCI-H522 lung -48.5% | 786-0 renal -49.7% | COLO 205 colon -43.2% | K-562 leukemia 1.85% | MALME-3M melanoma -34.7% | MDA-MB-231 breast -10.4% | RXF 393 renal -81.5% | SF-539 CNS -12.1% | UACC-257 melanoma -28% | M14 melanoma -22.9%

O=C(Nc1ccc(-n2cc(-c3ccncc3)c(-c3ccc(O)c(Cl)c3)n2)cc1)Nc1ccc(Cl)c(C(F)(F)F)c1
inactive: NCI-H23 lung 16.2% | NCI-H226 lung 50.2% | NCI-H322M lung 27.3% | HOP-62 NSCLC 28.3% | A549/ATCC NSCLC 16.7% | COLO 205 colon 41.3% | DU-145 prostate 29.5% | K-562 leukemia 17.1% | MALME-3M melanoma 13.3% | SF-268 CNS 18.4% | SF-539 CNS 13.7% | UACC-257 melanoma 47.5%
active: NCI-H460 lung -1.85% | HOP-92 NSCLC -22.9% | NCI-H522 lung 9.38% | 786-0 renal -31.5% | MDA-MB-231 breast -39.7% | RXF 393 renal -74.4% | SF-295 CNS -10.3% | M14 melanoma 7.1%

FC(F)(F)c1cccc([Si](F)(c2cccc(C(F)(F)F)c2)c2cccc(C(F)(F)F)c2)c1
inactive: NCI-H23 lung 43.4% | NCI-H226 lung 70.3% | NCI-H322M lung 91% | HOP-62 NSCLC 90.2% | NCI-H460 lung 73.9% | HOP-92 NSCLC 16.1% | NCI-H522 lung 53.2% | A549/ATCC NSCLC 78.1% | 786-0 renal 50.5% | COLO 205 colon 102% | DU-145 prostate 94% | K-562 leukemia 62.2% | MALME-3M melanoma 106% | MDA-MB-231 breast 80.4% | RXF 393 renal 87.6% | SF-268 CNS 84% | SF-295 CNS 69.2% | SF-539 CNS 101% | UACC-257 melanoma 81.3% | M14 melanoma 86.1%

COc1ccc(C2=NN(C(=O)COc3ccc(Cl)cc3)C(O)(c3cc(F)c(Cl)cc3Cl)C2)cc1OC (stereo not given)
inactive: NCI-H23 lung 49.7% | NCI-H226 lung 82.2% | NCI-H322M lung 88.8% | HOP-62 NSCLC 75.4% | NCI-H460 lung 32.9% | A549/ATCC NSCLC 81.3% | MDA-MB-231 breast 30% | SF-295 CNS 75.7% | SF-539 CNS 30.5% | UACC-257 melanoma 107%
active: HOP-92 NSCLC -44.8% | NCI-H522 lung -66.4% | 786-0 renal -74.9% | COLO 205 colon -56.6% | DU-145 prostate 9.5% | K-562 leukemia -66.5% | MALME-3M melanoma 6.18% | RXF 393 renal -90.8% | SF-268 CNS 4.05% | M14 melanoma -13.4%

COc1ccc(-c2ccc(NC(=O)Nc3cccc(C(F)(F)F)c3)c(C)n2)cc1
inactive: NCI-H23 lung 47.6% | NCI-H226 lung 58.1% | NCI-H322M lung 64.4% | HOP-62 NSCLC 68% | NCI-H460 lung 48.7% | HOP-92 NSCLC 68.8% | NCI-H522 lung 28.5% | A549/ATCC NSCLC 42.5% | 786-0 renal 77.3% | COLO 205 colon 84.5% | DU-145 prostate 68.8% | K-562 leukemia 32.5% | MALME-3M melanoma 90.6% | MDA-MB-231 breast 68.6% | RXF 393 renal 85.9% | SF-268 CNS 74.5% | SF-295 CNS 47.6% | SF-539 CNS 80.8% | UACC-257 melanoma 61.4% | M14 melanoma 37.2%

Cc1nccc2c3ccc(OCc4cn(Cc5ccc(Br)cc5)nn4)cc3n(CCCc3ccccc3)c12
inactive: NCI-H23 lung 82.5% | NCI-H226 lung 88.9% | NCI-H322M lung 85.9% | HOP-62 NSCLC 62% | NCI-H460 lung 89.5% | HOP-92 NSCLC 77.9% | NCI-H522 lung 59.4% | A549/ATCC NSCLC 82.6% | 786-0 renal 67% | COLO 205 colon 92.4% | DU-145 prostate 91.9% | K-562 leukemia 75.5% | MALME-3M melanoma 92.9% | MDA-MB-231 breast 79.3% | RXF 393 renal 82% | SF-268 CNS 81% | SF-295 CNS 86.2% | SF-539 CNS 77% | UACC-257 melanoma 99.3% | M14 melanoma 103%

O=C(Nc1ccc(-n2cc(-c3ccncc3)c(-c3ccc(O)c(Cl)c3)n2)cc1)c1cc(Cl)cc(Cl)c1
active: 786-0 renal -42.1% | MDA-MB-231 breast -54.1% | RXF 393 renal -80.2% | SF-295 CNS -11.1% | M14 melanoma -40.4%
inactive: NCI-H23 lung 59.2% | NCI-H226 lung 89.1% | NCI-H322M lung 50.1% | HOP-62 NSCLC 45.5% | NCI-H460 lung 22.3% | HOP-92 NSCLC 42% | NCI-H522 lung 22% | A549/ATCC NSCLC 35.9% | COLO 205 colon 91.1% | DU-145 prostate 38.9% | K-562 leukemia 11.5% | MALME-3M melanoma 34% | SF-268 CNS 49.4% | SF-539 CNS 12.8% | UACC-257 melanoma 66.9%

COc1cc(/C=C/C(=O)c2ccc(Oc3ncnc4ccccc34)cc2)cc(OC)c1OC
inactive: NCI-H23 lung 80.3% | NCI-H226 lung 98.5% | NCI-H322M lung 69.5% | HOP-62 NSCLC 81.9% | NCI-H460 lung 84.5% | HOP-92 NSCLC 109% | NCI-H522 lung 52.7% | A549/ATCC NSCLC 73.1% | 786-0 renal 82.2% | COLO 205 colon 109% | DU-145 prostate 21.4% | K-562 leukemia 12.1% | MALME-3M melanoma 98.9% | MDA-MB-231 breast 86.5% | RXF 393 renal 84.3% | SF-268 CNS 81.1% | SF-295 CNS 86.7% | SF-539 CNS 63.6% | UACC-257 melanoma 93.3% | M14 melanoma 73.8%

OC(COc1ccccc1Cl)CN1CCN(c2ccc(Cl)cc2)CC1 (stereo not given)
inactive: NCI-H23 lung 107% | NCI-H226 lung 94.5% | NCI-H322M lung 101% | HOP-62 NSCLC 108% | NCI-H460 lung 104% | HOP-92 NSCLC 85.8% | NCI-H522 lung 92.6% | A549/ATCC NSCLC 112% | 786-0 renal 106% | COLO 205 colon 116% | DU-145 prostate 110% | K-562 leukemia 115% | MALME-3M melanoma 110% | MDA-MB-231 breast 103% | RXF 393 renal 94.3% | SF-268 CNS 104% | SF-295 CNS 97.9% | SF-539 CNS 90.6% | UACC-257 melanoma 109% | M14 melanoma 105%
